# Source: PubChem BioAssay
# A selection: hits, their analogues and other compounds. The true share with any hit is near 1.8%.
# Mcl1 Noxa PPI: Mcl-1/Noxa binding inhibitors, primary screen, biochemical, TR-FRET, 1536-well | TR-FRET Mcl-1/Noxa peptide binding, 2 h | inhibition, % at 21.7 µM | 220,000 compounds, 1.5% hits;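 active = compounds that cut the protein-peptide binding signal by more than 50% relative to plate controls in a single-dose test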;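 note: His-tagged Mcl-1 with rhodamine Noxa BH3 peptide and terbium anti-His antibody; 0% = Mcl-1 plus Noxa peptide wells and 100% = peptide-only wells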
# Mcl1 Bid PPI: Mcl-1/Bid binding inhibitors, primary screen, biochemical, TR-FRET, 1536-well; AID 1021, 2008; inhibition, % at 21.7 µM; Induced myeloid leukemia cell differentiation protein Mcl-1 (Homo sapiens), Q07820; 220,000 compounds, 0.97% hits; TR-FRET Mcl-1/Bid-Dy647 peptide binding;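 active = compounds that cut the binding signal by more than half at the single screening dose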;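 note: His-tagged Mcl-1 with europium anti-His antibody binding Bid BH3 peptide; 0% = Mcl-1 plus peptide wells and 100% = peptide-only wells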
# Mcl-1 Bim block: inhibitors of Bim peptide binding to Mcl-1, primary screen, biochemical, bead-based flow cytometry, multiplex; 190,000 compounds, 0.1% hits; AID 1009, 2008; Bim peptide-Mcl-1 binding; Induced myeloid leukemia cell differentiation protein Mcl-1 (Homo sapiens), Q07820; inhibition, % at 10 µM; in the data active = inhibition above about 40%;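 note: 0% = no compound tracer wells and 100% = peptide blocker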
# TLR4-MyD88 BLA: inhibitors of TLR4-MyD88 association in cells, primary screen, cell-based, HeLa CL3-4, BLA complementation, FRET ratio; AID 861, 2007; HeLa CL3-4 TLR4/MyD88 BLA complementation; 200,000 compounds, 0.18% hits; inhibition, % at 8.4 µM; in the data active = inhibition above about 25%;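 note: 0% = vehicle and 100% = reference inhibitor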
# NOD2-RIPK2 inh: NOD2-RIPK2 binding disruptors in cells, primary screen, fluorescence, CHO cells, BLA complementation | Receptor-interacting serine/threonine-protein kinase 2 (Homo sapiens), O43353 | CCF4 ratio | inhibition, % at 4.98 µM | 360,000 compounds, 0.38% hits | AID 624267, 2012; in the data active = inhibition above about 21%;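 note: 0% = vehicle only and 100% = reference blocker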
# TLR9-MyD88 block: inhibitors of TLR9-MyD88 association in cells, primary screen, cell-based, CHO, BLA complementation, fluorescence; CCF4 FRET ratio; AID 504734, 2011; 340,000 compounds, 0.21% hits; inhibition, % at 4.98 µM; Toll-like receptor 9 (Homo sapiens) + Myeloid differentiation primary response protein …;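 active = inhibition above the mean over all tested compounds plus 3 SD, cut at about 21% in these data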;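 note: 0% = DMSO only wells and 100% = clavulanate BLA inhibitor control wells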
# * hit, by the source's call; / = no result shown.
SMILES,Mcl1 Noxa PPI,Mcl1 Bid PPI,Mcl-1 Bim block,TLR4-MyD88 BLA,NOD2-RIPK2 inh,TLR9-MyD88 block
O=C(c1cc2c(=O)n3ccccc3nc2s1)N1CCc2ccccc2C1,15,-9,-5,-4,/,/
Cc1ccc(/C=N/n2c(-c3cccc(Cl)c3)n[nH]c2=S)o1,19,-36,/,/,-7,/
O=c1[nH]c(/C=C/c2ccccc2F)nc2ccccc12,/,/,/,/,1,0
NC(=O)C[n+]1cccc(C(=O)Nc2ccccc2)c1,/,/,/,/,2,-6
O=C1CN(C(=O)CCN2CCOCC2)C(c2ccccc2)c2cc(Br)ccc2N1 (stereo not drawn),15,-25,44*,-5,-6,-1
COCc1cccc(-c2csc(C(C)(O)c3cccc(F)c3)n2)c1 (stereo not drawn),/,/,/,/,-11,/
COCCCn1c(=S)[nH]c2sc3c(c2c1=O)CCCS3,65*,-89,-4,8,1,9
CN(C)CCN(C(=O)c1ccccc1Cl)c1nc2c(Cl)cccc2s1,-7,57*,-4,4,-2,6
COC(=O)c1c(NC(=O)Cc2cccs2)sc2c1CCCC2,80*,22,-6,-3,-8,-10
Cc1ccc2nc(-c3ccc(NC(=O)CCN4C(=O)c5ccccc5C4=O)cc3)sc2c1,49,56*,-2,9,-14,-5
COc1ccc(N2CCC(CNC(=O)Nc3ccc(C)c(C)c3)C2)cc1 (stereo not drawn),101*,3,-4,0,-7,3
CCN(c1ccc(NC(=O)c2ccc(Cl)nc2)cc1)C(C)C,79*,-61,0,-3,-7,-3
COc1cccc(OCC(=O)O/N=C(\N)c2ccncc2)c1,/,/,/,/,-14,-3
O=C(NC(=S)N1CCCc2ccccc21)c1ccccc1,/,-46,0,5,7,6
O=C(CCSCCC(=O)NCc1ccco1)NCc1ccco1,54*,-12,-4,18,/,/
COCCN1C(=O)/C(=C/c2ccc(Oc3ccc([N+](=O)[O-])cn3)c(OC)c2)SC1=Nc1ccccc1,-17,-15,18,6,8,-6
Cc1ccccc1SCC(=O)OCC(=O)Nc1ccc(N(C)C)cc1,61*,-6,1,-21,-4,-1
CC(=O)Oc1ccc(C#C/C=C2\c3ccccc3C(=O)N2c2ccccc2)cc1,/,/,/,/,4,4
CCCCNC(=O)Oc1c(Br)cc2sc(=O)oc2c1Br,52*,-24,/,/,/,/
N#Cc1ccsc1NC(=O)CN1CCN(c2ccccc2)CC1,43,-13,0,4,-12,0
CC(OC(=O)Cc1c[nH]c2ccccc12)C(=O)Nc1ccccc1F (stereo not drawn),/,/,/,/,-4,1
C[C@@H]1CN([C@H](C)CO)C(=O)c2c(c3ccccc3n2C)-c2ccccc2CO[C@H]1CN(C)C(=O)Nc1ccccc1,/,/,/,/,-1,-8
COc1ccc(CCNC(=O)CCCN2C(=O)c3ccccc3C2=O)cc1OC,-2,62*,-3,0,-9,-3
O=C1NC(c2ccccc2Cl)=N/C1=C/c1ccco1,61*,-47,/,/,6,3
CC#CCN1c2ccccc2[C@]23C[C@@H](C(=O)OC)N(C(=O)NCCBr)C2=NC(C(=O)OC)=C(C(=O)OC)[C@H]13,/,/,/,/,-7,4
CCn1cc(C(=O)O)c(=O)c2cc(F)c(N/N=C/c3ccccc3[N+](=O)[O-])cc21,55*,62*,8,1,-3,-2
COc1ccc(OC)c(-c2nc(C(N)=O)c3[nH]c(=O)n(-c4ccc(F)cc4)c3n2)c1,67*,66*,1,8,6,-8
C#CCOCCOCCOCCNc1nc(N2CCN(C(=O)CCCCCCCCCCNC(=O)[C@H](CCCCN)n3cc(CCCC(=O)O)nn3)CC2)nc(N2CCN(C(=O)CCCCCCCCCCNC(=O)[C@H](CCCN=C(N)N)n3cc(C[C@@H](C)CC)nn3)CC2)n1,/,/,/,/,10,-2
